Reference: PubChem BioAssay AID1159580 (chemical genetic matrix, 2015)
Out of some 5,500 compounds screened, about 2,000 (36%) were called active. Not shown: some 18% with an inconclusive outcome. No stated cut-off is given here; in the data, active means normalized growth mostly below about 0.91 (no sharp cut-off); inconclusive means no clear call, values can overlap the other calls; inactive means mostly above about 0.92. The list shows a part of the results.

Assay: chemical genetic growth profiling, strain panel (AID 1159580);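 further: tested at 20 µM; growth read once vehicle control cultures reached saturation at 30 °C; 1 = growth at the plate median or of vehicle wells; lower values mean less growth of the strain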
Conditions: growth OD
[1] = S. cerevisiae deletion strains, locus YBR021W, strain FUR4, active compounds read low
[2] = S. cerevisiae deletion strains, locus YBR229C, strain ROT2, active compounds read low
[3] = S. cerevisiae deletion strains, locus YCL029C, strain bik1, active compounds read low
[4] = S. cerevisiae deletion strains, locus YDL035C, strain GPR1, active compounds read low
[5] = S. cerevisiae deletion strains, locus YDL074C, strain BRE1, active compounds read low
[6] = S. cerevisiae deletion strains, locus YDL101C, strain DUN1, active compounds read low
[7] = S. cerevisiae deletion strains, locus YDL134C, strain PPH21, active compounds read low
[8] = S. cerevisiae deletion strains, locus YDL185W, strain tfp1, active compounds read low
[9] = S. cerevisiae deletion strains, locus YDL192W, strain arf1, active compounds read low
[10] = S. cerevisiae deletion strains, locus YDR101C, strain arx1, active compounds read low
[11] = S. cerevisiae deletion strains, locus YDR162C, strain NBP2, active compounds read low
[12] = S. cerevisiae deletion strains, locus YDR318W, strain mcm21, active compounds read low
[13] = S. cerevisiae deletion strains, locus YDR388W, active compounds read low
[14] = S. cerevisiae deletion strains, locus YDR502C, strain sam2, active compounds read low
[15] = S. cerevisiae deletion strains, locus YEL061C, strain CIN8, active compounds read low
[16] = S. cerevisiae deletion strains, locus YER110C, active compounds read low
[17] = S. cerevisiae deletion strains, locus YER155C, strain BEM2, active compounds read low
[18] = S. cerevisiae deletion strains, locus YER167W, strain BCK2, active compounds read low
[19] = S. cerevisiae deletion strains, locus YGL078C, strain dbp3, active compounds read low
[20] = S. cerevisiae deletion strains, locus YGL086W, strain mad1, active compounds read low
[21] = S. cerevisiae deletion strains, locus YGL248W, strain PDE1, active compounds read low
[22] = S. cerevisiae deletion strains, locus YGR078C, strain PAC10, active compounds read low
[23] = S. cerevisiae deletion strains, locus YGR135W, strain pre9, active compounds read low
[24] = S. cerevisiae deletion strains, locus YGR252W, strain gcn5, active compounds read low
[25] = S. cerevisiae deletion strains, locus YHR030C, strain SLT2, active compounds read low
[26] = S. cerevisiae deletion strains, locus YHR079C, strain IRE1 (second series), active compounds read low
[27] = S. cerevisiae deletion strains, locus YHR094C, strain hxt1, active compounds read low
[28] = S. cerevisiae deletion strains, locus YHR129C, strain ARP1, active compounds read low
[29] = S. cerevisiae deletion strains, locus YHR200W, strain rpn10, active compounds read low
[30] = S. cerevisiae deletion strains, locus YIL066C, strain RNR3, active compounds read low
[31] = S. cerevisiae deletion strains, locus YIL073C, strain SPO22, active compounds read low
[32] = S. cerevisiae deletion strains, locus YIL125W, strain kgd1, active compounds read low
[33] = S. cerevisiae deletion strains, locus YIR030C, strain dcg1, active compounds read low
[34] = S. cerevisiae deletion strains, locus YJL095W, strain BCK1, active compounds read low
[35] = S. cerevisiae deletion strains, locus YJL134W, strain LCB3, active compounds read low
[36] = S. cerevisiae deletion strains, locus YJL168C, strain set2, active compounds read low
[37] = S. cerevisiae deletion strains, locus YJL187C, strain SWE1 (second series), active compounds read low
[38] = S. cerevisiae deletion strains, locus YKL009W, strain mrt4, active compounds read low
[39] = S. cerevisiae deletion strains, locus YKL068W, active compounds read low
[40] = S. cerevisiae deletion strains, locus YKL085W, strain MDH1 (second series), active compounds read low
[41] = S. cerevisiae deletion strains, locus YKL085W, strain MDH1, active compounds read low
[42] = S. cerevisiae deletion strains, locus YKL190W, strain CNB1, active compounds read low
[43] = S. cerevisiae deletion strains, locus YKR001C, strain vps1, active compounds read low
[44] = S. cerevisiae deletion strains, locus YLR039C, strain RIC1, active compounds read low
[45] = S. cerevisiae deletion strains, locus YLR058C, strain SHM2, active compounds read low
[46] = S. cerevisiae deletion strains, locus YLR102C, strain apc9, active compounds read low
[47] = S. cerevisiae deletion strains, locus YLR268W, strain sec22, active compounds read low
[48] = S. cerevisiae deletion strains, locus YLR342W, strain FKS1 (second series), active compounds read low
[49] = S. cerevisiae deletion strains, locus YLR371W, strain rom2, active compounds read low
[50] = S. cerevisiae deletion strains, locus YLR418C, strain cdc73, active compounds read low
[51] = S. cerevisiae deletion strains, locus YML016C, strain PPZ1, active compounds read low
[52] = S. cerevisiae deletion strains, locus YML032C, strain rad52, active compounds read low
[53] = S. cerevisiae deletion strains, locus YML124C, strain tub3, active compounds read low
[54] = S. cerevisiae deletion strains, locus YMR078C, strain ctf18, active compounds read low
[55] = S. cerevisiae deletion strains, locus YMR223W, strain ubp8, active compounds read low
[56] = S. cerevisiae deletion strains, locus YMR263W, strain SAP30, active compounds read low
[57] = S. cerevisiae deletion strains, locus YMR307W, strain GAS1, active compounds read low
[58] = S. cerevisiae deletion strains, locus YNL067W, strain RPL9B, active compounds read low
[59] = S. cerevisiae deletion strains, locus YNL233W, strain BNI4, active compounds read low
[60] = S. cerevisiae deletion strains, locus YNL250W, strain rad50, active compounds read low
[61] = S. cerevisiae deletion strains, locus YNL271C, strain bni1, active compounds read low
[62] = S. cerevisiae deletion strains, locus YNL298W, strain CLA4, active compounds read low
[63] = S. cerevisiae deletion strains, locus YNL307C, strain MCK1, active compounds read low
[64] = S. cerevisiae deletion strains, locus YNR052C, strain pop2, active compounds read low
[65] = S. cerevisiae deletion strains, locus YOL006C, strain TOP1, active compounds read low
[66] = S. cerevisiae deletion strains, locus YOL012C, strain htz1
[67] = S. cerevisiae deletion strains, locus YOL147C, strain pex11, active compounds read low
[68] = S. cerevisiae deletion strains, locus YOR061W, strain CKA2, active compounds read low
[69] = S. cerevisiae deletion strains, locus YOR069W, strain VPS5, active compounds read low
[70] = S. cerevisiae deletion strains, locus YOR136W, strain idh2, active compounds read low
[71] = S. cerevisiae deletion strains, locus YOR144C, strain elg1, active compounds read low
[72] = S. cerevisiae deletion strains, locus YOR184W, strain ser1, active compounds read low
[73] = S. cerevisiae deletion strains, locus YOR316C, strain cot1, active compounds read low
[74] = S. cerevisiae deletion strains, locus YPL241C, strain CIN2, active compounds read low
[75] = S. cerevisiae deletion strains, locus YPR119W, strain clb2, active compounds read low
[76] = S. cerevisiae deletion strains, locus YPR141C, strain kar3, active compounds read low
[77] = S. cerevisiae deletion strains, locus YPR163C, strain tif3, active compounds read low
[78] = S. cerevisiae deletion strains, locus YPR167C, strain met16, active compounds read low
[79] = S. cerevisiae deletion strains, strain wtn01, active compounds read low
[80] = S. cerevisiae strains, strain wild type, active compounds read low

Measured: normalized growth

COc1c(C2COc3cc4c(cc3C2=O)CC(O)C(C)(C)O4)ccc2c1CCC(C)(C)O2 (configuration not stated)
inactive: [1] 0.992 | [2] 1.01 | [3] 1.01 | [4] 1.02 | [5] 1.05 | [6] 1.02 | [7] 1.05 | [8] 1.05 | [9] 1.01 | [10] 0.982 | [11] 1.02 | [12] 1.01 | [13] 1.03 | [14] 1.04 | [15] 1.01 | [16] 1.02 | [17] 1.02 | [18] 1.01 | [19] 1.02 | [20] 1.01 | [21] 1.06 | [22] 1.02 | [23] 1.07 | [24] 1.04 | [25] 1.01 | [26] 1.02 | [27] 1 | [28] 1.02 | [29] 1.03 | [30] 1.04 | [31] 1.08 | [32] 1.01 | [33] 1.03 | [34] 1.05 | [35] 0.995 | [36] 1.03 | [37] 1.04 | S. cerevisiae deletion strains, locus YJR043C, strain POL32, active compounds read low 1.01 | [38] 1.01 | [39] 1.01 | [40] 1.01 | [41] 1.01 | [42] 1.01 | [43] 1.04 | [44] 1.11 | [45] 1.02 | [46] 1.01 | [47] 0.997 | [48] 1.04 | [49] 1.03 | [50] 1.08 | [51] 1 | [52] 1.01 | [53] 1 | [54] 1.02 | [55] 1.02 | [56] 1 | [57] 1.13 | [58] 1.01 | S. cerevisiae deletion strains, locus YNL153C, strain GIM3, active compounds read low 1.06 | [59] 1.04 | [60] 1.05 | [61] 1.01 | [62] 1.02 | [63] 1.01 | [64] 1.03 | [65] 1.06 | [66] 0.808 | [67] 1 | [68] 1.01 | [69] 1.01 | [70] 1.02 | [71] 1.01 | [72] 0.971 | [73] 1.01 | [74] 0.99 | [75] 1.02 | [76] 1.01 | [77] 1.03 | [78] 1.04 | [79] 1 | [80] 1.03

COc1c(C(=O)O)ccc2c1CCC(C)(C)O2
inactive: [1] 1.03 | [2] 1.02 | [3] 1.01 | [4] 1.09 | [5] 1.13 | [6] 1.02 | [7] 1.07 | [8] 0.976 | [9] 1.03 | [10] 0.999 | S. cerevisiae deletion strains, locus YDR150W, strain NUM1, active compounds read low 1.04 | [11] 1.05 | [12] 0.987 | [13] 0.987 | [14] 0.981 | [15] 1.03 | [16] 0.997 | [17] 0.984 | [18] 1.01 | [19] 0.964 | [20] 1 | [21] 1.06 | [22] 1.06 | [23] 0.994 | [24] 1.06 | [25] 1.02 | [26] 0.982 | [27] 0.987 | [28] 1.02 | [29] 1 | [30] 1.04 | [31] 1.12 | [32] 0.957 | [33] 0.982 | [34] 1.1 | [35] 1.01 | [36] 0.988 | [37] 1.03 | [38] 0.995 | [40] 0.955 | [41] 0.955 | [42] 1.02 | [43] 1.04 | [44] 1.19 | [45] 1.04 | [46] 0.986 | S. cerevisiae deletion strains, locus YLR262C, strain YPT6, active compounds read low 1.22 | [47] 0.989 | S. cerevisiae deletion strains, locus YLR330W, strain CHS5, active compounds read low 1.03 | [48] 1.07 | [49] 1.01 | [50] 1.07 | [51] 1.02 | [52] 0.991 | [53] 0.975 | [54] 0.983 | [55] 1 | [56] 1.01 | [57] 1.03 | [58] 0.992 | [59] 1.08 | [60] 0.956 | [61] 0.995 | [62] 0.993 | [63] 0.989 | S. cerevisiae deletion strains, locus YNL322C, strain KRE1, active compounds read low 1.02 | [64] 0.981 | [65] 1.43 | [66] 0.918 | [67] 0.98 | [68] 1.02 | [69] 1.01 | [70] 0.993 | [71] 0.981 | [72] 1.04 | [73] 0.977 | [74] 1.02 | [75] 0.983 | [76] 0.942 | [77] 0.986 | [78] 0.98 | [79] 1.01 | [80] 1.06
active: S. cerevisiae deletion strains, locus YGR229C, strain SMI1, active compounds read low 1.2 [resistant] | [39] 0.922
